# Experimental data as given in PubChem BioAssay.
# Potency and affinity values are given separately. Activity calls are given as the source filed them. Where a call stands in place of a potency, no number is given. Unless noted, no rule for the calls is given here.
# Molecular target: Calcium-dependent protein kinase 1 (Plasmodium falciparum (isolate 3D7)) (UniProt P62344)
# Assay: PfCDPK1 kinase inhibitors, biochemical, TCAMS library (AID 1159585; cut-off not given, nearly all actives have IC50 up to about 0.98 µM;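 also: inhibitors leave more ATP so luminescence rises with inhibition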)
# Conditions: recombinant PfCDPK1, Kinase-Glo ATP depletion luminescence
# Calcium-dependent protein kinase 1 (Plasmodium falciparum (isolate 3D7)), sequence (P62344 whole entry, looked up): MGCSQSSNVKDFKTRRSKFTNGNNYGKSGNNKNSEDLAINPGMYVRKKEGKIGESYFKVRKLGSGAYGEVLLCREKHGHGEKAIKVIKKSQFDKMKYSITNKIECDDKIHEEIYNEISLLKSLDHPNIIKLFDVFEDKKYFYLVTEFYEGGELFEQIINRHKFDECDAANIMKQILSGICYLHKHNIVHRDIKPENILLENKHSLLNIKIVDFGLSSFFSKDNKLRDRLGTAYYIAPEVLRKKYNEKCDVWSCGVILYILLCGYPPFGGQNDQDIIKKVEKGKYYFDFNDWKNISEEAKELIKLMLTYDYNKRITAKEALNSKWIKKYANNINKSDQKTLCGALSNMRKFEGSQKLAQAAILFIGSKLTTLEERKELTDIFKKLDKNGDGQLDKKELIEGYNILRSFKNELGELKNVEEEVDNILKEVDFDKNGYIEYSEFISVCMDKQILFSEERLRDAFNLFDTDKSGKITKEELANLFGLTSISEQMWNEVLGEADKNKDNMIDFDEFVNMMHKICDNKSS
row,SMILES,outcome
1,CC[C@H]1CN2CC[C@H]1C[C@H]2[C@H](O)c1cc(-c2ccccc2F)nc2ccc(OC)cc12,inactive
2,O=C(CNC1CCCCC1)c1ccc(O)c(O)c1,inactive
3,CCCc1c(C(=O)NC2CCC(CN3CCC(c4c[nH]c5ccccc45)CC3)CC2)cnn1-c1c(Cl)cc(Cl)cc1Cl (stereo not given),inactive
4,CC[C@H]1CN2CC[C@H]1C[C@H]2[C@H](O)c1ccnc2ccc(OC)cc12,inactive
5,Oc1ccccc1CNCC(O)c1cccc(C(F)(F)F)c1 (stereo not given),inactive
6,CN1CC=C(c2c[nH]c3ccc(Br)cc23)CC1,inactive
7,[O-]c1n[n+](C2CCCCC2)no1,inactive
8,OC(CNCc1ccccc1OC(F)F)c1cccc(C(F)(F)F)c1 (stereo not given),inactive
9,CCC1(C)CC(CCNCc2ccccc2O)(c2ccc(F)cc2)CCO1 (stereo not given),inactive
10,CC[C@@]1(O)C(=O)OCc2c1cc1n(c2=O)Cc2c-1nc1cc3c(cc1c2CN1CCOCC1)OCO3,inactive
11,COCCSc1ccc(CC(C)NCC(O)c2cccc(Cl)c2)cc1 (stereo not given),inactive
12,CN(c1cc(NC(=O)c2ccc(F)cc2)ccn1)C1CCN(Cc2cccc(O)c2)CC1,inactive
13,CC(Cc1ccc(Sc2ccccc2)cc1)NCC(O)c1cccc(C(F)(F)F)c1 (stereo not given),inactive
14,C[C@@H](CC1CCCCC1)NCc1ccccc1O,inactive
15,CC(C)CNCc1cccc(-c2ccc(CN(C(=O)Nc3ccccc3)C3CCN(Cc4ccccc4)CC3)cc2)c1,inactive
16,Cc1[nH]c2ccccc2c1C1=CCN(C[C@H]2C[C@@H]2C(=O)c2ccccc2)CC1,inactive
17,CCCCCOc1ccc(CC(C)NCC(O)c2cccc(Cl)c2)cc1 (stereo not given),inactive
18,Cc1[nH]c2cc(Cl)ccc2c1C1=CCN(CCN2CCOc3c(Br)cccc3C2=O)CC1,inactive
19,COc1ccc(O)c(CN2CCN(c3cc(C)ccc3C)CC2)c1,inactive
20,O=C(CCCCCc1ccccc1)NC1CCC(CN2CCC(c3c[nH]c4ccccc34)CC2)CC1 (stereo not given),inactive

row,SMILES,outcome
1,CC(=O)C1(c2ccccc2)CCN(CCC(NC(=O)c2cc(C(F)(F)F)cc(C(F)(F)F)c2)c2ccc(Cl)c(Cl)c2)CC1 (stereo not given),inactive
2,C/C=C1\CN2CC[C@H]1C[C@@H]2[C@@H](O)c1ccnc2ccc(O)cc12,inactive
3,O=C(/C=C/c1cccc(F)c1)NC1CCC(CN2CCC(c3c[nH]c4ccccc34)CC2)CC1 (stereo not given),inactive
4,CC[C@H]1CN2CC[C@@H]1C[C@H]2[C@H](O)c1cc(N2CCC(O)CC2)nc2ccc(OC)cc12,inactive
5,COc1ccc(CN2CCN(CCOC(c3ccc(F)cc3)c3ccc(F)cc3)CC2)c(O)c1,inactive
6,CC[C@H]1CN2CC[C@@H]1C[C@H]2[C@H](O)c1cc(-c2cc(Cl)cc(Cl)c2)nc2ccc(OC)cc12,inactive
7,CS(=O)(=O)Nc1ccc2[nH]cc(C3C[C@H]4CC[C@@H](C3)N4CC3CCC(NC(=O)/C=C/c4ccc(Cl)c(Cl)c4)CC3)c2c1 (stereo not given in full),inactive
8,CC(C)CNCc1ccc(-c2cccc(CN(C(=O)Nc3ccccc3)C3CCN(Cc4ccccc4)CC3)c2)cc1,inactive
9,CN(c1cc(NC(=O)c2cccs2)ccn1)C1CCN(Cc2cccc(F)c2)CC1,inactive
10,C[C@@H](NC(C)(C)C)[C@H](O)c1ccc(Cl)c(C(F)(F)F)c1,inactive
11,CC(=O)N(Cc1cccc(-c2cccc(CNCCc3ccccc3)c2)c1)C1CCN(Cc2ccccc2)CC1,inactive
12,CC[C@H]1CN2CC[C@@H]1C[C@H]2[C@H](O)c1cc(-c2ccc(F)cc2)nc2ccc(O)cc12,inactive
13,O=C(Nc1ccccc1OC(F)(F)F)NC1CCC(CN2CCC(c3c[nH]c4ccccc34)CC2)CC1 (stereo not given),inactive
14,COCC(=O)N(Cc1cccc(-c2ccc(CNCCc3ccccc3)cc2)c1)C1CCN(Cc2ccccc2)CC1,inactive
15,O=C(c1cccs1)N(Cc1cccc(-c2ccc(CNC3CCCC3)cc2)c1)C1CCN(Cc2ccccc2)CC1,inactive
16,O=C(C=Cc1ccc(-c2ccccc2)cc1)NC1CCC(CN2CCC(c3c[nH]c4ccccc34)CC2)CC1 (stereo not given),inactive
17,CN(Cc1ccccc1)C1CCN(CCc2c[nH]c3ccc(F)cc23)CC1,inactive
18,CC(C)CNCc1cccc(-c2cccc(CN(C(=O)NC3CCCCC3)C3CCN(Cc4ccccc4)CC3)c2)c1,inactive
19,CC[C@H]1CN2CC[C@H]1C[C@H]2[C@H](O)c1cc(-c2cccc(Cl)c2)nc2ccc(OC)cc12,inactive
20,Oc1cc2c(cc1CN1CCN(Cc3ccccc3)CC1)CCC2,inactive

# Molecular target: Plasmodium falciparum protein kinase 6 (PK6, PF3D7_1337100) (UniProt Q8IDW1)
# Assay: PfPK6 kinase inhibitors, biochemical, TCAMS library (AID 1159586)
# Conditions: recombinant PfPK6, Kinase-Glo ATP depletion luminescence
# Plasmodium falciparum protein kinase 6 (PK6, PF3D7_1337100), sequence (Q8IDW1 1-305): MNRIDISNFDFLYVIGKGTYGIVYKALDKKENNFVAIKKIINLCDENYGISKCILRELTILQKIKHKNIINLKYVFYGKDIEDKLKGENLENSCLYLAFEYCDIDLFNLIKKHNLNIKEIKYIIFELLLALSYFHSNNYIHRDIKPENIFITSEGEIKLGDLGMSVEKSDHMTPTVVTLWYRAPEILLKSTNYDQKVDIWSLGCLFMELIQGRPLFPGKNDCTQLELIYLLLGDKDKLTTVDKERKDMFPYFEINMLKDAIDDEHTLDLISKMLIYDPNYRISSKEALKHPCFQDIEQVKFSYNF
row,SMILES,outcome
1,CC[C@H]1CN2CC[C@H]1C[C@H]2[C@H](O)c1cc(-c2ccccc2F)nc2ccc(OC)cc12,inactive
2,O=C(CNC1CCCCC1)c1ccc(O)c(O)c1,inactive
3,CCCc1c(C(=O)NC2CCC(CN3CCC(c4c[nH]c5ccccc45)CC3)CC2)cnn1-c1c(Cl)cc(Cl)cc1Cl (stereo not given),inactive
4,CC[C@H]1CN2CC[C@H]1C[C@H]2[C@H](O)c1ccnc2ccc(OC)cc12,inactive
5,Oc1ccccc1CNCC(O)c1cccc(C(F)(F)F)c1 (stereo not given),inactive
6,CN1CC=C(c2c[nH]c3ccc(Br)cc23)CC1,inactive
7,[O-]c1n[n+](C2CCCCC2)no1,inactive
8,OC(CNCc1ccccc1OC(F)F)c1cccc(C(F)(F)F)c1 (stereo not given),inactive
9,CCC1(C)CC(CCNCc2ccccc2O)(c2ccc(F)cc2)CCO1 (stereo not given),inactive
10,CC[C@@]1(O)C(=O)OCc2c1cc1n(c2=O)Cc2c-1nc1cc3c(cc1c2CN1CCOCC1)OCO3,inactive
11,COCCSc1ccc(CC(C)NCC(O)c2cccc(Cl)c2)cc1 (stereo not given),inactive
12,CN(c1cc(NC(=O)c2ccc(F)cc2)ccn1)C1CCN(Cc2cccc(O)c2)CC1,inactive
13,CC(Cc1ccc(Sc2ccccc2)cc1)NCC(O)c1cccc(C(F)(F)F)c1 (stereo not given),inactive
14,C[C@@H](CC1CCCCC1)NCc1ccccc1O,inactive
15,CC(C)CNCc1cccc(-c2ccc(CN(C(=O)Nc3ccccc3)C3CCN(Cc4ccccc4)CC3)cc2)c1,inactive
16,Cc1[nH]c2ccccc2c1C1=CCN(C[C@H]2C[C@@H]2C(=O)c2ccccc2)CC1,inactive
17,CCCCCOc1ccc(CC(C)NCC(O)c2cccc(Cl)c2)cc1 (stereo not given),inactive
18,Cc1[nH]c2cc(Cl)ccc2c1C1=CCN(CCN2CCOc3c(Br)cccc3C2=O)CC1,inactive
19,COc1ccc(O)c(CN2CCN(c3cc(C)ccc3C)CC2)c1,inactive
20,O=C(CCCCCc1ccccc1)NC1CCC(CN2CCC(c3c[nH]c4ccccc34)CC2)CC1 (stereo not given),inactive

row,SMILES,outcome
1,CC(=O)C1(c2ccccc2)CCN(CCC(NC(=O)c2cc(C(F)(F)F)cc(C(F)(F)F)c2)c2ccc(Cl)c(Cl)c2)CC1 (stereo not given),inactive
2,C/C=C1\CN2CC[C@H]1C[C@@H]2[C@@H](O)c1ccnc2ccc(O)cc12,inactive
3,O=C(/C=C/c1cccc(F)c1)NC1CCC(CN2CCC(c3c[nH]c4ccccc34)CC2)CC1 (stereo not given),inactive
4,CC[C@H]1CN2CC[C@@H]1C[C@H]2[C@H](O)c1cc(N2CCC(O)CC2)nc2ccc(OC)cc12,inactive
5,COc1ccc(CN2CCN(CCOC(c3ccc(F)cc3)c3ccc(F)cc3)CC2)c(O)c1,inactive
6,CC[C@H]1CN2CC[C@@H]1C[C@H]2[C@H](O)c1cc(-c2cc(Cl)cc(Cl)c2)nc2ccc(OC)cc12,inactive
7,CS(=O)(=O)Nc1ccc2[nH]cc(C3C[C@H]4CC[C@@H](C3)N4CC3CCC(NC(=O)/C=C/c4ccc(Cl)c(Cl)c4)CC3)c2c1 (stereo not given in full),inactive
8,CC(C)CNCc1ccc(-c2cccc(CN(C(=O)Nc3ccccc3)C3CCN(Cc4ccccc4)CC3)c2)cc1,inactive
9,CN(c1cc(NC(=O)c2cccs2)ccn1)C1CCN(Cc2cccc(F)c2)CC1,inactive
10,C[C@@H](NC(C)(C)C)[C@H](O)c1ccc(Cl)c(C(F)(F)F)c1,inactive
11,CC(=O)N(Cc1cccc(-c2cccc(CNCCc3ccccc3)c2)c1)C1CCN(Cc2ccccc2)CC1,inactive
12,CC[C@H]1CN2CC[C@@H]1C[C@H]2[C@H](O)c1cc(-c2ccc(F)cc2)nc2ccc(O)cc12,inactive
13,O=C(Nc1ccccc1OC(F)(F)F)NC1CCC(CN2CCC(c3c[nH]c4ccccc34)CC2)CC1 (stereo not given),inactive
14,COCC(=O)N(Cc1cccc(-c2ccc(CNCCc3ccccc3)cc2)c1)C1CCN(Cc2ccccc2)CC1,inactive
15,O=C(c1cccs1)N(Cc1cccc(-c2ccc(CNC3CCCC3)cc2)c1)C1CCN(Cc2ccccc2)CC1,inactive
16,O=C(C=Cc1ccc(-c2ccccc2)cc1)NC1CCC(CN2CCC(c3c[nH]c4ccccc34)CC2)CC1 (stereo not given),inactive
17,CN(Cc1ccccc1)C1CCN(CCc2c[nH]c3ccc(F)cc23)CC1,inactive
18,CC(C)CNCc1cccc(-c2cccc(CN(C(=O)NC3CCCCC3)C3CCN(Cc4ccccc4)CC3)c2)c1,inactive
19,CC[C@H]1CN2CC[C@H]1C[C@H]2[C@H](O)c1cc(-c2cccc(Cl)c2)nc2ccc(OC)cc12,inactive
20,Oc1cc2c(cc1CN1CCN(Cc3ccccc3)CC1)CCC2,inactive
